{"source": "the supplement of paper PMC6992640", "data": [{"tested_on": "WHIM30 (cells of a triple-negative basal-like breast cancer xenograft)", "assay": "cell viability of combination (% of vehicle); higher = less cytotoxic", "settings": "1 µM; 72 h; partner dose: 10 nM", "procedure": "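PDX cells were treated for 72 h with each drug at 1 µM plus carfilzomib (10 nM; 100 nM for WHIM2). Luciferase viability is expressed as percent of vehicle.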", "values": [{"smiles": "Br.Cc1ccc(Sc2ccccc2N2CCNCC2)c(C)c1", "note": "+ CC(C)C[C@H](NC(=O)[C@H](CCc1ccccc1)NC(=O)CN1CCOCC1)C(=O)N[C@@H](Cc1ccccc1)C(=O)N[C@@H](CC(C)C)C(=O)[C@@]1(C)CO1 [Carfilzomib]", "cell viability of combination": 15.7}, {"smiles": "CCN(CC)CCCC(C)Nc1ccnc2cc(Cl)ccc12.O=P(O)(O)O.O=P(O)(O)O", "note": "(stereo not given) [Chloroquine diphosphate] + CC(C)C[C@H](NC(=O)[C@H](CCc1ccccc1)NC(=O)CN1CCOCC1)C(=O)N[C@@H](Cc1ccccc1)C(=O)N[C@@H](CC(C)C)C(=O)[C@@]1(C)CO1 [Carfilzomib]", "cell viability of combination": 13.5}, {"smiles": "CC(C)CC(NC(=O)C(NC(=O)c1cccc(-c2ccccc2)n1)C(C)O)B(O)O", "note": "(stereo not given) + CC(C)C[C@H](NC(=O)[C@H](CCc1ccccc1)NC(=O)CN1CCOCC1)C(=O)N[C@@H](Cc1ccccc1)C(=O)N[C@@H](CC(C)C)C(=O)[C@@]1(C)CO1 [Carfilzomib]", "cell viability of combination": 8.71}, {"smiles": "C=C1C(=CC=C2CCCC3(C)C2CCC3C(C)C=CC(C)C(C)C)CC(O)CC1O", "note": "(stereo not given) [Doxercalciferol] + CC(C)C[C@H](NC(=O)[C@H](CCc1ccccc1)NC(=O)CN1CCOCC1)C(=O)N[C@@H](Cc1ccccc1)C(=O)N[C@@H](CC(C)C)C(=O)[C@@]1(C)CO1 [Carfilzomib]", "cell viability of combination": 17}, {"smiles": "Clc1ccc(CSC(Cn2ccnc2)c2ccc(Cl)cc2Cl)cc1.O=[N+]([O-])O", "note": "(stereo not given) [Sulconazole Nitrate] + CC(C)C[C@H](NC(=O)[C@H](CCc1ccccc1)NC(=O)CN1CCOCC1)C(=O)N[C@@H](Cc1ccccc1)C(=O)N[C@@H](CC(C)C)C(=O)[C@@]1(C)CO1 [Carfilzomib]", "cell viability of combination": 14.2}, {"smiles": "CCOC(=O)c1c(CSc2ccccc2)n(C)c2cc(Br)c(O)c(CN(C)C)c12.Cl", "note": "[Arbidol HCl] + CC(C)C[C@H](NC(=O)[C@H](CCc1ccccc1)NC(=O)CN1CCOCC1)C(=O)N[C@@H](Cc1ccccc1)C(=O)N[C@@H](CC(C)C)C(=O)[C@@]1(C)CO1 [Carfilzomib]", "cell viability of combination": 22}, {"smiles": "Cl.O.O=C1Cc2cc(CCN3CCN(c4nsc5ccccc45)CC3)c(Cl)cc2N1", "note": "[Ziprasidone hydrochloride monohydrate] + CC(C)C[C@H](NC(=O)[C@H](CCc1ccccc1)NC(=O)CN1CCOCC1)C(=O)N[C@@H](Cc1ccccc1)C(=O)N[C@@H](CC(C)C)C(=O)[C@@]1(C)CO1 [Carfilzomib]", "cell viability of combination": 22.5}, {"smiles": "COCCOC(=O)C1=C(C)NC(C)=C(C(=O)OCC=Cc2ccccc2)C1c1cccc([N+](=O)[O-])c1", "note": "(stereo not given) [Cilnidipine] + CC(C)C[C@H](NC(=O)[C@H](CCc1ccccc1)NC(=O)CN1CCOCC1)C(=O)N[C@@H](Cc1ccccc1)C(=O)N[C@@H](CC(C)C)C(=O)[C@@]1(C)CO1 [Carfilzomib]", "cell viability of combination": 19.2}, {"smiles": "Nc1ncn(C2OC(CO)C(O)C2O)c(=O)n1", "note": "(stereo not given) [5-Azacytidine] + CC(C)C[C@H](NC(=O)[C@H](CCc1ccccc1)NC(=O)CN1CCOCC1)C(=O)N[C@@H](Cc1ccccc1)C(=O)N[C@@H](CC(C)C)C(=O)[C@@]1(C)CO1 [Carfilzomib]", "cell viability of combination": 20.7}, {"smiles": "C[C@H]1O[C@@H](O[C@H]2[C@@H](O)C[C@H](O[C@H]3[C@@H](O)C[C@H](O[C@H]4CC[C@@]5(C)[C@H](CC[C@@H]6[C@@H]5C[C@@H](O)[C@]5(C)[C@@H](C7=CC(=O)OC7)CC[C@]65O)C4)O[C@@H]3C)O[C@@H]2C)C[C@H](O)[C@@H]1O", "note": "[Digoxin] + CC(C)C[C@H](NC(=O)[C@H](CCc1ccccc1)NC(=O)CN1CCOCC1)C(=O)N[C@@H](Cc1ccccc1)C(=O)N[C@@H](CC(C)C)C(=O)[C@@]1(C)CO1 [Carfilzomib]", "cell viability of combination": 4.55}, {"smiles": "Cc1cn(-c2cc(NC(=O)c3ccc(C)c(Nc4nccc(-c5cccnc5)n4)c3)cc(C(F)(F)F)c2)cn1", "note": "[Nilotinib(AMN-107)] + CC(C)C[C@H](NC(=O)[C@H](CCc1ccccc1)NC(=O)CN1CCOCC1)C(=O)N[C@@H](Cc1ccccc1)C(=O)N[C@@H](CC(C)C)C(=O)[C@@]1(C)CO1 [Carfilzomib]", "cell viability of combination": 22.2}, {"smiles": "CC(C)C[C@H](NC(=O)[C@H](Cc1ccccc1)NC(=O)c1cnccn1)B(O)O", "note": "[Bortezomib] + CC(C)C[C@H](NC(=O)[C@H](CCc1ccccc1)NC(=O)CN1CCOCC1)C(=O)N[C@@H](Cc1ccccc1)C(=O)N[C@@H](CC(C)C)C(=O)[C@@]1(C)CO1 [Carfilzomib]", "cell viability of combination": 5.02}, {"smiles": "CN1CCN(CCOc2cc(OC3CCOCC3)c3c(Nc4c(Cl)ccc5c4OCO5)ncnc3c2)CC1", "note": "[Saracatinib (AZD0530)] + CC(C)C[C@H](NC(=O)[C@H](CCc1ccccc1)NC(=O)CN1CCOCC1)C(=O)N[C@@H](Cc1ccccc1)C(=O)N[C@@H](CC(C)C)C(=O)[C@@]1(C)CO1 [Carfilzomib]", "cell viability of combination": 21.1}, {"smiles": "CC1(COc2ccc3c(c2)ncn3-c2ccc3cccc(N4CCC(N)CC4)c3n2)COC1", "note": "+ CC(C)C[C@H](NC(=O)[C@H](CCc1ccccc1)NC(=O)CN1CCOCC1)C(=O)N[C@@H](Cc1ccccc1)C(=O)N[C@@H](CC(C)C)C(=O)[C@@]1(C)CO1 [Carfilzomib]", "cell viability of combination": 64.3}, {"smiles": "COC(=O)C1=C(C)NC(C)=C(C(=O)OC2CCCN(Cc3ccccc3)C2)C1c1cccc([N+](=O)[O-])c1.Cl", "note": "(stereo not given) [Benidipine HCl] + CC(C)C[C@H](NC(=O)[C@H](CCc1ccccc1)NC(=O)CN1CCOCC1)C(=O)N[C@@H](Cc1ccccc1)C(=O)N[C@@H](CC(C)C)C(=O)[C@@]1(C)CO1 [Carfilzomib]", "cell viability of combination": 13.6}, {"smiles": "Clc1ccc(COC(Cn2ccnc2)c2ccc(Cl)cc2Cl)cc1.O=[N+]([O-])O", "note": "(stereo not given) [Econazole nitrate] + CC(C)C[C@H](NC(=O)[C@H](CCc1ccccc1)NC(=O)CN1CCOCC1)C(=O)N[C@@H](Cc1ccccc1)C(=O)N[C@@H](CC(C)C)C(=O)[C@@]1(C)CO1 [Carfilzomib]", "cell viability of combination": 17.7}, {"smiles": "CC(O)C(=O)O.CCOc1ccc2nc3cc(N)ccc3c(N)c2c1.O", "note": "[Ethacridine lactate monohydrate] + CC(C)C[C@H](NC(=O)[C@H](CCc1ccccc1)NC(=O)CN1CCOCC1)C(=O)N[C@@H](Cc1ccccc1)C(=O)N[C@@H](CC(C)C)C(=O)[C@@]1(C)CO1 [Carfilzomib]", "cell viability of combination": 15.2}, {"smiles": "CCc1cnn2c(NCc3ccc[n+]([O-])c3)cc(N3CCCCC3CCO)nc12", "note": "(stereo not given) + CC(C)C[C@H](NC(=O)[C@H](CCc1ccccc1)NC(=O)CN1CCOCC1)C(=O)N[C@@H](Cc1ccccc1)C(=O)N[C@@H](CC(C)C)C(=O)[C@@]1(C)CO1 [Carfilzomib]", "cell viability of combination": 7.14}, {"smiles": "C=CC(=O)N1CCC(Oc2cc3c(Nc4ccc(Cl)c(Cl)c4F)ncnc3cc2OC)CC1", "note": "[Poziotinib] + CC(C)C[C@H](NC(=O)[C@H](CCc1ccccc1)NC(=O)CN1CCOCC1)C(=O)N[C@@H](Cc1ccccc1)C(=O)N[C@@H](CC(C)C)C(=O)[C@@]1(C)CO1 [Carfilzomib]", "cell viability of combination": 8.92}, {"smiles": "CC(O)C(=O)O.CC(O)C(=O)O.CN1CCN(c2ccc3c(c2)NC(=C2C(=O)N=c4cccc(F)c4=C2N)N3)CC1", "note": "[Dovitinib Dilactic acid] + CC(C)C[C@H](NC(=O)[C@H](CCc1ccccc1)NC(=O)CN1CCOCC1)C(=O)N[C@@H](Cc1ccccc1)C(=O)N[C@@H](CC(C)C)C(=O)[C@@]1(C)CO1 [Carfilzomib]", "cell viability of combination": 32.1}]}]}
